Results as given in PubChem BioAssay (Tox21).
“And” between values parts separate entries of the source, which are not always exact repeats. Identical values can stand only once. Inconclusive results are not listed. Some compounds were tested as several samples or in several runs, with calls that do not always agree. The source made the active and inactive calls. The call rests on the fitted dose curve; in most records, active means well fitted activation curve with a large enough effect in the repeat runs; inconclusive means weak or mixed curves; inactive means flat fitted curve, though single readings scatter.

experiment: A CellTox Green Cytotoxicity Assay to monitor cytotoxicity in HEK293 cells - 32 hour (AID 1224881); conditions: CellTox Green fluorescence; series mostly up to 76.8 µM; cytotoxicity increase: at the top concentration; further: nearly all actives have a fitted effect of over 40% in size
How it was run: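 Fluorescence from a DNA-binding dye excluded by viable cells was measured repeatedly in the same HEK293 wells (600 cells/well) during continuous compound exposure at 37 C. Each assay gives one read point: 0, 8, 16, 24, 32 or 40 h.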
On the % scale 0 is the no-effect control and ±100 the full control effect; potency means the concentration at half of the fitted maximal effect.

Compound	cytotoxicity increase	Potency
NC(=Nc1ccccc1)Nc1ccccc1	1.26% [at 35.3 µM] (inactive)	–
CC(=O)OCC1=C(C(=O)O)N2C(=O)[C@@H](NC(=O)Cc3cccs3)[C@H]2SC1	-2.55% [at 35.3 µM] (inactive)	–
COC(=O)c1cccc(C(=O)OC)c1	–	inactive and 38.9 µM (active)
Cc1cccc(O)c1C	-4.9% (inactive)	–
CC(=O)Nc1ccc(C(=O)CCl)cc1	–	inactive and 15.5 µM (active)
OCCN1CCNCC1	-11.9% (inactive)	–
[Cl][In]([Cl])[Cl]	-6.7% (inactive)	–
O	–	inactive
C=C(C)C(=O)O	–	inactive
O=C(Cl)c1cccc(C(=O)Cl)c1	–	inactive
CC(=O)C1=C(C)[C@@H]2C[C@@]3(C1)[C@H](C)CC[C@H]3C2(C)C	–	36.2 µM (active) and inactive
C#CC(C)(CC)OC(=O)c1ccccc1C(=O)O (stereo not drawn)	7.69% [at 35.3 µM] (inactive)	–
CCCCOCCOC(=O)c1ccccc1C(=O)OCCOCCCC	–	inactive
O=C(O)CP(=O)(O)O	-0.883% [at 35.3 µM] (inactive)	–
c1ccc2cc3c(ccc4ccccc43)cc2c1	–	inactive
O=C(O)c1cn(-c2ccc(F)cc2)c2cc(N3CCNCC3)c(F)cc2c1=O	–	inactive
CC(=O)O[C@]1(C(C)=O)CC[C@H]2[C@@H]3C[C@H](C)C4=CC(=O)CC[C@]4(C)[C@H]3CC[C@@]21C	16.2% [at 35.3 µM] (inactive)	–
CCCN[C@H]1CCc2nc(N)sc2C1	–	inactive
